# Screen size: about 1,400 compounds; about 1,000 (71%) were called active. The set was probably picked from earlier hits. A selection follows. Entries with a potency or affinity are not part of this list. Unmarked numbers belong to inactive results. No rule for the calls is given here.
# Assay: inhibitors of HIV Env-driven cell fusion, dose response, cherry-pick (AID 652057)
# Settings: HeLa-JRFL Env/CEM21 cell fusion, luciferase; series mostly up to 35 µM; activity change, negative = inhibition: at the top concentration
row,SMILES,"activity change, negative = inhibition"
1,O=C(C[C@@H]1C[C@H]2c3cc(NC(=O)Nc4ccccc4)ccc3O[C@H]2[C@H](CO)O1)NCc1cccnc1,-1.52%
2,O=C(NCc1cccnc1)c1c[nH]c2cc3c(cc2c1=O)OCCO3,47.4%
3,COc1cc(CSc2nnnn2-c2ccc(C)cc2)cc(OC)c1OC,-1.13%
4,c1ccc2c(c1)ncn2CCCCOc1ccc2c(c1)CCC2,1.92% [at 16 µM]
5,Cc1ccc(Cn2ncc3c(N4CCN(Cc5ccc(Cl)cc5)CC4)ncnc32)cc1,-11.6%
6,COc1ccc(C)cc1NC(=O)CCNS(=O)(=O)c1ccc2c(c1)CC(C)N2C(C)=O (stereo not drawn),-12.8%
7,CCOC(=O)C1CCN(C(=O)c2ccc3c(c2)C(=O)N(c2ccccc2C)C3=O)CC1,35.1%
8,COc1ccc(OCC(=O)Nc2ccccc2N2CCCCC2)cc1,39.9%
9,OCC[C@@H]1C[C@@H](O)[C@H](O)[C@]2(OCc3ccccc32)O1,-4.52%
10,Cc1ccc(Cn2ncc3c(N4CCN(c5ccc(C)cc5)CC4)ncnc32)cc1,35%
11,c1ccc2c(c1)CCN(c1ncnc3c1[nH]c1ccccc13)C2,2.06%
12,CC(=O)c1ccc(S(=O)(=O)N2CCN(c3nc4c(C)c(C)ccc4cc3C#N)CC2)cc1,-11.1%
13,O=C(C[C@H]1C[C@@H]2c3cc(NC(=O)C4CCC4)ccc3O[C@@H]2[C@@H](CO)O1)NCC(F)(F)F,9.8%
14,CC(=O)C1=C(C)NC(=S)NC1c1ccccc1 (stereo not drawn),13.6%
15,CCOC(=O)C1CCCN(Cc2nc(N)nc(Nc3ccc(OC)cc3)n2)C1 (stereo not drawn),-0.574%
16,COC(=O)[C@@]1(Cc2ccc(F)cc2)[C@H]2c3cc(C(=O)N(C)C)n(CCO)c3C[C@H]2CN1C(=O)c1ccccc1,13.3%
17,N#CCSc1nnc(-c2sc3ccccc3c2Cl)o1,-11.7%
18,CO[C@H]1CN(C)C(=O)c2cc(NS(=O)(=O)c3ccc(Cl)cc3)ccc2OC[C@@H](C)N(C)C[C@@H]1C,19.1%
19,CO[C@H]1CN(C)C(=O)c2cc(NC(C)=O)ccc2OC[C@@H](C)N(Cc2nccs2)C[C@H]1C,20.8%
20,CCNC(=O)C[C@@H]1CC[C@@H]2[C@H](COC[C@@H](O)CN2C(=O)c2ccccn2)O1,-7.64%
21,CS(=O)(=O)Nc1ccc2c(c1)[C@H]1C[C@H](CC(=O)NCc3ccc(-c4ccccc4)cc3)O[C@H](CO)[C@H]1O2,-12.4%
22,CN(C)C(=O)C[C@@H]1C[C@H]2c3cc(NS(=O)(=O)c4ccc(F)cc4)ccc3O[C@H]2[C@H](CO)O1,37.5%
23,COCCNC(=O)C[C@@H]1C[C@H]2c3cc(N(C)C)ccc3O[C@H]2[C@@H](CO)O1,14.4% [at 16 µM]
24,CCCNC(=O)C[C@H]1C[C@H]2c3cc(NC(=O)Cc4ccncc4)ccc3O[C@H]2[C@H](CO)O1,0.858%
25,CCCNC(=O)C[C@@H]1C[C@@H]2c3cc(NC(=O)Cc4ccncc4)ccc3O[C@@H]2[C@H](CO)O1,5.24%
26,CS(=O)(=O)Nc1ccc2c(c1)[C@H]1C[C@@H](CC(=O)NCCN3CCCCC3)O[C@@H](CO)[C@H]1O2,18.3%

row,SMILES,"activity change, negative = inhibition"
1,CN(C)C(=O)C[C@H]1C[C@@H]2c3cc(NS(=O)(=O)c4ccc(F)cc4)ccc3O[C@@H]2[C@@H](CO)O1,14.9%
2,O=C(C[C@@H]1C[C@@H]2c3cc(NC(=O)c4ccc5c(c4)OCO5)ccc3O[C@@H]2[C@@H](CO)O1)NCc1ccc(Oc2ccccc2)cc1,-9.82% [at 30 µM]
3,CS(=O)(=O)Nc1ccc2c(c1)[C@H]1C[C@H](CC(=O)N3CCc4ccccc4C3)O[C@H](CO)[C@H]1O2,4.05%
4,O=C(C[C@H]1C[C@@H]2c3cc(NC(=O)C4CCOCC4)ccc3O[C@@H]2[C@H](CO)O1)NCc1ccccc1,-0.474%
5,O=C(C[C@@H]1C[C@@H]2c3cc(NC(=O)C4CCC4)ccc3O[C@@H]2[C@@H](CO)O1)NCc1ccc2c(c1)OCO2,-14.9%
6,COC(=O)C[C@@H]1C[C@H]2c3cc(NS(=O)(=O)c4cccc(OC)c4)ccc3O[C@H]2[C@@H](CO)O1,53.6%
7,CS(=O)(=O)Nc1ccc2c(c1)[C@@H]1C[C@@H](CC(=O)N3CCc4ccccc4C3)O[C@H](CO)[C@@H]1O2,16.9%
8,O=C(C[C@@H]1C[C@H]2c3cc(NC(=O)C4CCOCC4)ccc3O[C@H]2[C@@H](CO)O1)NCc1ccccc1,6.66%
9,O=C(C[C@H]1C[C@H]2c3cc(NS(=O)(=O)c4ccc(F)cc4)ccc3O[C@H]2[C@@H](CO)O1)NCc1ccccc1F,27.6%
10,O=C(C[C@@H]1C[C@@H]2c3cc(NS(=O)(=O)c4ccc(F)cc4)ccc3O[C@@H]2[C@H](CO)O1)NCc1ccccc1F,-1.08%
11,O=C(C[C@@H]1C[C@@H]2c3cc(NC(=O)Nc4ccccc4)ccc3O[C@@H]2[C@@H](CO)O1)NCc1ccccc1,12.8% [at 30 µM]
12,CN(C)C(=O)C[C@@H]1C[C@@H]2c3cc(NS(=O)(=O)c4ccc(F)cc4)ccc3O[C@@H]2[C@@H](CO)O1,28%
13,O=C(C[C@H]1C[C@@H]2c3cc(NC(=O)Nc4ccc(F)cc4)ccc3O[C@@H]2[C@@H](CO)O1)NCC1CC1,-7.22%
14,O=C(C[C@@H]1C[C@H]2c3cc(NC(=O)Nc4ccc(F)cc4)ccc3O[C@H]2[C@H](CO)O1)NCC1CC1,38.6%
15,Cc1cc(C(=O)N2CCC(C(=O)O)CC2)c(C(F)(F)F)o1,-13.1%
16,CCc1nnc(NC(=O)[C@@H](NC(=O)c2cccc(S(=O)(=O)N(CC)CC)c2)C(C)C)s1,-4.25%
17,Cc1cc(Nc2cccc(C(F)(F)F)c2)cc(=O)n1-c1cccc(C(F)(F)F)c1,-4.17%
18,CCN(CC)S(=O)(=O)c1cccc(NC(=O)c2ccc(-n3nc(C)cc3C)cc2)c1,-21.6%
19,O=C(Nc1cccc(C(F)(F)F)c1)c1ccc(Cn2cc(Br)cn2)o1,-20.7%
20,O=C(C[C@H]1C[C@H]2c3cc(NC(=O)C4CCC4)ccc3O[C@H]2[C@@H](CO)O1)NCc1ccc2c(c1)OCO2,7.29% [at 30 µM]
21,O=C(NCc1cccc(F)c1)[C@@H]1[C@@H](CO)[C@@H]2Cn3c(ccc(-c4cccnc4)c3=O)[C@H]1N2CC1CC1,5.3%
22,CN(C)CCCNC(=O)[C@H]1[C@H](CO)[C@H]2Cn3c(ccc(C4=CCCC4)c3=O)[C@H]2N1CCC(F)(F)F,23.1%
23,Cc1cc(C)c(CN2CCN(C(=O)Cn3ccc(NC(=O)OCc4ccccc4)nc3=O)CC2)c(C)c1,-21.1%
24,CCCNC(=O)C[C@@H]1C[C@@H]2c3cc(NC(=O)CN(C)C)ccc3O[C@@H]2[C@H](CO)O1,1.88%
25,C[C@H](CO)N1C[C@H](C)[C@H](CN(C)C(=O)Nc2ccccc2)Oc2c(NS(=O)(=O)c3ccc(F)cc3)cccc2C1=O,77.5% [at 8 µM]
26,Cc1nn(C)c(C)c1CN(C)S(=O)(=O)c1ccc2ccccc2c1,-19.4%

row,SMILES,"activity change, negative = inhibition"
1,O=C(C[C@H]1C[C@H]2c3cc(NC(=O)NC4CCCC4)ccc3O[C@H]2[C@@H](CO)O1)NC1CCCCC1,4.98% [at 30 µM]
2,COc1ccccc1S(=O)(=O)n1cc(Cc2ccccc2)c(N)n1,0.466%
3,COc1ccc(S(=O)(=O)N[C@@H]2CC[C@@H](CC(=O)NCCc3ccncc3)O[C@@H]2CO)cc1,-7.73%
4,O=C(NCC[C@@H]1CC[C@@H](NS(=O)(=O)c2ccccc2F)[C@@H](CO)O1)c1ccc(F)cc1,23.2%
5,CC1CN(S(=O)(=O)c2cc(C(=O)NCCC3=CCCCC3)ccc2Cl)CC(C)O1 (stereo not drawn),-19.3% [at 16 µM]
6,O=C(Nc1ccc(F)cc1)Nc1ccc2c(c1)[C@H]1C[C@@H](CC(=O)N3CCCCC3)O[C@H](CO)[C@H]1O2,23.7%
7,CO[C@@H]1CN(C)C(=O)c2cc(NC(=O)Nc3ccc(Cl)cc3)ccc2OC[C@H](C)N(C)C[C@H]1C,-23%
8,CCOc1ccccc1C(=O)NCC(=O)NNC(=O)CN(C)S(=O)(=O)c1ccc(Cl)cc1,-16.5%
9,COc1cccc(S(=O)(=O)N[C@H]2CC[C@H](CC(=O)NCc3ccncc3)O[C@@H]2CO)c1,2.5%
10,CCOC(=O)CN1CCCc2nc(C)c(C)cc21,8.7%
11,C[C@@H]1CN([C@@H](C)CO)S(=O)(=O)c2ccc(-c3ccccc3)cc2O[C@H]1CN(C)S(C)(=O)=O,-12.1%
12,CO[C@H]1CN(C)C(=O)c2cc(NC(=O)c3ccc(F)cc3)ccc2OC[C@H](C)N(C(=O)CN(C)C)C[C@@H]1C,16.8%
13,CC(CCc1ccco1)NC(=O)CCc1nnc2ccc(NCc3ccccc3Cl)nn12 (stereo not drawn),19.2%
14,C[C@@H]1CN([C@@H](C)CO)C(=O)Cc2cc(NC(=O)NC3CCCCC3)ccc2O[C@@H]1CN(C)S(=O)(=O)c1ccc(Cl)cc1,17.7% [at 16 µM]
15,CC1CCCC(C)N1CCCNC(=O)c1nn(C)c2c1CSc1ccccc1-2 (stereo not drawn),49.2%
16,CCOc1ccc(NC2c3ccccc3C(=O)N2Cc2ccco2)cc1 (stereo not drawn),4.3%
17,Cn1c(=O)oc2cc(S(=O)(=O)NCc3ccncc3)ccc21,-2.17%
18,O=C(C[C@@H]1C[C@H]2c3cc(NC(=O)C4CCOCC4)ccc3O[C@H]2[C@H](CO)O1)NCc1ccccc1F,23.4%
19,Cc1noc(C)c1NC(=O)N(C)C[C@H]1OCCCC[C@H](C)Oc2ccc(NC(=O)c3ccccc3)cc2C(=O)N([C@H](C)CO)C[C@@H]1C,24.3%
20,CC(C)NC(=O)Nc1ccc2c(c1)C(=O)N([C@@H](C)CO)C[C@H](C)[C@H](CN(C)C(=O)Nc1ccc(F)cc1)O2,-14.9%
21,COc1ccc(S(=O)(=O)n2ccc(-c3ccc(OCCN(C)c4ccccn4)cc3)n2)cc1,-11.7%
22,COc1ccccc1OCC(=O)c1[nH]c(C)c(C(C)=O)c1C,-2.71%
23,O=C(c1ccccc1)N1CCC(c2nc(-c3ccc(S(=O)(=O)NCC4CCCO4)cc3)no2)CC1 (stereo not drawn),-19.1%
24,C[C@@H]1CN([C@H](C)CO)C(=O)c2c(c3ccccc3n2C)-c2ccccc2CO[C@@H]1CN(C)S(=O)(=O)c1cccc(F)c1,247% [at 18 µM]
25,C[C@@H]1CN([C@@H](C)CO)C(=O)c2cccc(NC(=O)c3ccc(-c4nccs4)cc3)c2O[C@H]1CN(C)CC1CC1,-19.5%
26,CCn1ncc(C2=NOC(C(=O)Nc3ccc(C)cc3)C2)c1C (stereo not drawn),-4.06%

# Source: PubChem BioAssay AID652057 (Broad Institute, 2013)
